Experimental data as given in PubChem BioAssay AID1508600 (Functional Genomics Laboratory (NCATS/FGL), 2020).
In all, about 53,000 sequences went through this assay and about 3,700 (7%) were called active.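 Rule for the calls: active = gene knockdowns whose robust z-score for IL-1 alpha signal is at least 2 or at most -2, so actives lie on both sides; inactive = the rest.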 The full list was thinned out, with actives kept by preference.

Assay: Components of the Cytosolic LPS Sensing Pathway: Gene Identification via Genome-wide siRNA Screen;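 note: robust z of the log signal after scaling to non-targeting control siRNA wells of the plate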
Details: RAW264.7 macrophages, IL-1a HTRF, actives lie on both sides, screened at 100 nM (by protocol), cells primed 5 h with Pam3CSK4 first
In short: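 Supernatant IL-1a by HTRF from RAW264.7 cells primed with Pam3CSK4 (5 hours) and transfected with LipidA (24 hour) after 48h siRNA knockdown at 100 nM; cell viability checked with CellTiter-Glo.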

z-score, inactive:
GGCAGAGAGUCUACAUAUGTT against Bcar3 -0.272, GGAGCAUAUACAACUCAGCTT against Dis3l 0.1, GCCGUUUUAUGUGGCAGAATT against Slc35d3 0.141, GGAAAAACUCUUCUUCACGTT against Nphs1 -0.0272, GCAACCUCUCCUCUCUAGATT against Olfr15 -1.11, CCGAAUAGUAGAUAUUAGATT against Zbtb1 -0.628, GGUAAACAUUGCUACUUUGTT against Mpdz 0.935, GGAUUGUCAGAAAUCCUGATT against Adat2 -1.22, GGUGGAAUAUAGCUUCAUCTT against Ifngr2 1.06, GGGUAACAUGAAAGUGAUCTT against Mybbp1a -0.972, GGAUUCUCACAAGUAAUUCTT against Ifi203 0.272, GGAUUCAAACAAUGAGCUCTT against Fam126b 0.9, GGUAUUAGAAGAUAAUGACTT against Akt3 -1.12, GGACUGAAGUGAAAUAAAUTT against Trav13-5 -0.949, GGCAACUGAAUGUUUCCUATT against Nudt19 -1.41, GGCCACAAACAGAAUUAUCTT against Mrpl2 -0.219, GCUACCAUUUGAUCAGUUUTT against Entpd1 0.665, GGAGGAAAAACAGUGCAGATT against Smchd1 -1.54, CCGACUCCAGUUGAAUGUUTT against Tgif2 -0.572, GGUGCUGCACAAAUACAUATT against Eef1aknmt 0.715, GCUUGUUCAGGAAAUGAAATT against Tmcc3 -1.15, GACCUGAAUAAAGACUGUCTT against Cort 0.697, GGACAUUUCACAAGUCAAATT against Eloc 1.81, GCAUAUAAGAGAAGUGCCUTT against Parl 0.298, GGAACAAAGAGUUUAAGGATT against Olfr1415 0.379, GGUCUGUACUUGUUUAGAATT against Vwa3b 0.42, GGAGCUCAUGGAAAUCUGUTT against Pfpl 0.446, GGCAGAAGAACUUUUCCAGTT against Capsl 0.874, GGAAGUAUCGAGAUUCAUGTT against Pitpnm3 0.0165, GGAUCGUAGAACACCCUUCTT against Robo2 -0.00164, CCCGGACCUUGAAUAAGCATT against Piwil4 -1.06, GCUAUGCAAAUGGUGUCAATT against Fcnb -0.147, GGUUUUUAAGGGAAGGCCCTT against Ntmt1 0.284, GGACCUAAGCAGAAAACUGTT against Meis3 0.789, GGAAAGUUGUGAACUCUAATT against Olfr1157 0.583, GCUGUAUCAGUCUUUCUAUTT against Cyp27b1 0.442, CCCACCUUACAUAUAUUGATT against Srr 0.25, CGUGGCUAGGUUAUUUAAATT against Htr1d 1.01, GGCUGGUCAAAAUUUGGAATT against Cdca2 -0.9, GGAUCAGACUGUACGAGAGTT against Crygd -1.11, ACUCCUAUGAGCUAGCUGUTT against Krt42 0.919, GGGCUUUCCUCAAGGUAGUTT against Olfr62 -1.39, GCUGAACAAUUUUCAACAATT against Sclt1 -0.958, AGACUGGGUUGUGAAGAUATT against 4930563M21Rik -1.68, CCCUGAUGACAGAAGAAUCTT against Tyms -0.802, GAAGUCGGUGGACAAGAACTT against Cebpa 0.662, GGUCUGUGAAAUGAAAAAUTT against Brix1 -0.473, GGUCACAAACAGAUUAAUUTT against Ahcy -0.404, GGCGAACACCAUGAAAAGGTT against Lin7b 0.794, CCUGAUACUAACAAGGAAATT against Afmid -0.625, GGUGGAUACACAGGACAAATT against Invs 1.58, GGUUAUCUCAAAACUCGACTT against Prox2 -0.119, GGUUUGAUUAUACCUAUCATT against Tenm2 -0.337, GGAUCAUAAAAAGAAUCACTT against Gpr21 0.851, CCUUUCAGACCAGUUCAUUTT against Ppp1r17 0.193, GGAUAGUCUCCUCAAAGAATT against Trmt10b 0.7, GGUUCUGAAAUGCAUGGAGTT against Rnf6 1.76

z-score, active:
GCUGCUCGUUAAAGCCGGATT against Ankrd6 2.92, GGAAAAAAUUAAAGAGCACTT against Gmcl1 2.15, GCACGUUCAGUGCACACCUTT against Nubp1 2.59, GCUCACACUCUUCAUUAUCTT against Olfr1408 -2.91, GCCCUACCUUACCUGAUACTT against Rab17 2.03, GCACAAUAAUAAUGACACUTT against AI597479 2.76, GGGAAAUGGUGAAUCACAGTT against Dpp8 2.25, GGAACACUACCGUUUUGGGTT against Ehd2 2.55, GGCCUUUGGGAAAACAUGGTT against Zcchc14 -2.16, CGUAGGACUGAAUCAGCUUTT against Slc13a3 -3.04, CCACUUUAAAGGCUCUUCUTT against H3c8 -2.17, GGAAUCAAAGGUCAAGCCATT against Rnf181 2.17
